Each structure is given as a SMILES string. Where “and” joins values, the source holds several entries; their conditions need not be identical. Identical values can stand only once. Hit rate of the full screen: of about 420,000 compounds, about 75 (0.02%) were called active. The list comes from a sample in which actives are over-represented; it also holds similar structures and randomly drawn compounds. Some structures have more than one record in an assay (separate samples or runs), and their calls can disagree. Values without a mark were called inactive. Calls come from the whole dose curve; as a rule, active = well fitted activation curve with a large enough effect; inconclusive = small, poorly fitted or top-dose-only effect; inactive = no such curve, though single readings can be large or run the other way.
Potency is the fitted concentration of half-maximal effect.

This assay in a line: qHTS for Inducers of the Endoplasmic Reticulum Stress Response (ERSR) in Human Glioma: qHTS. For activation: % of control where 0% means no effect. Note: nearly all actives have a fitted effect of over 35% in size. To be noted: U87-MG GRP78 promoter luciferase reporter, 16 h; activation: active compounds read high. The text has this:
Primary protein unfolding takes place for many diseases, including diabetes and hypoxia, , and triggers a reaction in the cells called ER stress response (ERSR). ). ERSR is designed as a repair mechanism, but ultimately leads to cell death via apoptosis if conditions triggering protein unfolding persist (1). The molecular clue to ERSR activation is the enhancement of the expression of key molecular chaperones, including the glucose regulated protein (GRP) 78. GRP78 is the main sensor for protein folding and the main actuator of the ERSR.
In a collaboration between the Southern Research Institute and the NIH Chemical Genomics Center, a cell based screen was developed that reliably uses GRP78 as a sensor to identify small molecules as inducers of ERSR. In resting conditions, GRP78 binds proteins and acts as a natural repressor. Once unfolded proteins are present in the ER, GRP78 releases some of the repressors and binds to the unfolded proteins. The release of the repressors executes the ERSR program. Using a human glioma cell line in a miniaturized, luminescent format, a high-throughput screen was developed to identify actuators of the ERSR.
(1) Soboloff, J. and S. A. Berger (2002). "Sustained ER Ca2+ depletion suppresses protein synthesis and induces activation-enhanced cell death in mast cells." J Biol Chem 277(16): 13812-20.
NIH Chemical Genomics Center [NCGC]
NIH Molecular Libraries Probe Centers Network [MLPCN]
Assay Submitter (PI): Maurizio Grimaldi, Southern Research Institute
Stable transfected human glioma cell line, U87-MG, are dispensed at density 1000 cells/well into Greiner white solid bottom 1536-well assay plates. Compounds are transferred via Kalypsys pin tool equipped with 1536-pin array (10nl slotted pins, V&P Scientific, San Diego, CA). The assay plates will be incubated for 16 hours and developed by adding appropriate quantities of the Promega Bright Glo reagent. The plates will be incubated at room temperature for 10 minutes prior to being transferred into a ViewLux high-throughput CCD imager (PerkinElmer), wherein end-point measurements of luminescence are acquired.
Turning to `CC(=O)Nc1ccccc1-c1nc(CNC(=O)c2ccc(Cl)cc2)c(C)o1`, the activation is -2.78%.
Same read-out and setting: to `COc1cc(=O)n2c(c1C(=O)N(C)Cc1nonc1C)CCN(C(=O)c1ccc(C)cc1C)CC2` belongs -4.93%; to `COC(=O)c1ccccc1C(=O)NCc1nc(N2CCCC2)c2cccc(C)c2n1`, -2.48%.
Turning to `N#C/C(=C\c1ccc(O)c(O)c1)C(=O)NCc1ccccc1`, the Potency is 25.1 µM (active); the activation is 7.31% and 13.4% and 3.72%.
On to `COc1cc(=O)n2c(c1C(=O)NCc1ccco1)CCN(Cc1ccccc1)CC2`, for which the activation was -4.45%.
Still for that read-out and setting: to `CC[C@H](C)[C@H](NC(=O)[C@H](Cc1ccc(O)cc1)NC(=O)[C@@H](NC(=O)[C@H](CCCN=C(N)N)NC(=O)[C@@H](N)CC(=O)O)C(C)C)C(=O)N[C@@H](Cc1cnc[nH]1)C(=O)N1CCC[C@H]1C(=O)N[C@@H](Cc1ccccc1)C(=O)O` belongs -0.592%; to `COc1ccccc1C1CN(Cc2ccccc2O)Cc2ccccc2O1` (stereo not given), -2.43%; to `O=C1c2c(O)cccc2[C@@H]([C@@H]2O[C@H](CO)[C@@H](O)[C@H](O)[C@H]2O)c2cc(CO)cc(O)c21`, -3.93%.
Turning to `CN1CC(O)c2cc(N=NC(N)=O)c(O)cc21` (stereo not given), the activation is 4.72%.
Regarding `Cc1ccc2c(C)nc(N3CCCC(C(=O)NC(C)(C)CO)C3)nc2c1` (stereo not given), the activation was -2.4%.
`COC(=O)c1ccccc1-c1cc(C)cc2c1OC(CNC(=O)C1CCOC1)C2` (stereo not given): the activation is -1.81%.
On the same count and under the same terms, then `CCCCC(=O)OCC(=O)[C@H]1[C@H](C)C[C@@H]2[C@@H]3C[C@@H](F)C4=CC(=O)C=C[C@]4(C)[C@@]3(F)[C@@H](O)C[C@@]21C`, with -0.711%; and `CC(O)(COc1ccccc1)c1ccc2c(c1)CN(Cc1cn[nH]c1-c1ccc(F)cc1)CCO2` (stereo not given), with -3.22%; and `Cc1cnc(C)c(-c2cc(F)c3c(c2)CC(CNC(=O)c2cccc(Cn4cccn4)c2)O3)n1` (stereo not given), with -2.2%.
Regarding `O=c1c(O)c(-c2ccc(O)cc2)oc2ccccc12`, the activation is -1.19%.
`N#C/C(=C\c1ccc(O)c(O)c1)C(N)=O`: the activation was -0.645% and -1.72%.
Still for that read-out and setting: to `O=C(NCCN1CCOCC1)c1cnn(-c2nccc(-c3cccs3)n2)c1C1CC1` belongs -4.37%; to `C[C@@H](c1ccccc1)N1C(=O)[C@H]2[C@H]3[C@H](O)[C@H](O)C/C(=N/OC[C@@H](O)COCc4ccco4)[C@@H]3CC[C@@H]2C1=O`, -4.31%.
Consider `N#Cc1cccc(-c2ccc3ncnc(NCc4cccs4)c3c2)c1`, for which the activation was -10.9%.
Still for that read-out and setting: then `CC(=O)/C(C)=N\O`, with -3.3%; and `CO[C@@]12[C@@H](COC(N)=O)C3=C(C(=O)C(C)=C(N)C3=O)N1C[C@@H]1N[C@@H]12`, with -2.04%; and `FC(F)(F)c1cccc(-c2cn[nH]c2C2CCCN(Cc3cccn3-c3ccccn3)C2)c1` (stereo not given), with -5.05%.
With `Cc1cc(-c2ccnc(-n3ncc(C(=O)NCCc4ccncc4)c3C)n2)c(C)s1`, the activation is -1.46%.
As for `CC(C)c1cc(C(=O)N2CCOc3ccc(CN4CCC(Oc5cccnc5)CC4)cc3C2)n[nH]1`, the activation is -4.01%.
Still for that read-out and setting: then `O=C(NCC1(N2CCCCC2)CCCCC1)c1cccc(S(=O)(=O)Nc2ccccc2Cl)c1`, with -4.77%; and `O=C1C[C@H]2C=CCc3cccc(c32)CN1Cc1ccccc1`, with -0.186%; and `COc1ccc2c(c1)CCc1cnc(-n3ncc(C(=O)NCCN4CCOCC4)c3C)nc1-2`, with 5.73%.
For `CN1CCCCCC1C(=O)NCCN1Cc2ccccc2OC(c2ccsc2)C1` (stereo not given), the activation is -4.87%.
The same measure, in the same setting: then `c1ccc2c(Nc3ccncc3)nc(-c3ccc4c(c3)OCO4)nc2c1`, with -6.62%; and `C=CCOC(=O)C(C(C)=O)C(NC(=O)OC)c1ccccc1` (stereo not given), with -3.7%; and `COc1cc(C[C@H]2NCCc3cc(O)c(O)cc32)cc(OC)c1OC`, with -2.86%.
On the same count and under the same terms, to `CN(C)c1ccc(/C=C/C=C/c2ccnc3ccccc23)cc1` belongs -3.58%; to `CN(C)c1ccc(/C=C/c2sc3ccccc3[n+]2CCCCBr)cc1`, -6.95%.
Take `COc1ccccc1-c1nc(NCc2cccs2)c2ccccc2n1`: the activation was -5.15%.
On the same count and under the same terms, to `Cc1cc(C(=O)NCC2Cc3cccc(-c4cncnc4)c3O2)c(C)o1` (stereo not given) belongs -0.609%; to `COCCN1CCN(C(=O)c2sc3ncnc(NCC4CCCO4)c3c2C)CC1` (stereo not given), -1.15%; to `c1ccc(CN2CCN(Cc3ccc4c(c3)CN(Cc3c[nH]c5ccccc35)CCO4)CC2)nc1`, -3.67%.
Same read-out and setting: then `CCC1CN(CCNC(=O)c2cccnc2C)Cc2cc(OC)ccc2O1` (stereo not given), with -0.134%; and `Cc1ccc(-c2ccnc(-n3ncc(C(=O)N(C)Cc4cccc5ncccc45)c3C3CC3)n2)o1`, with -4.64%; and `COC(=O)[C@@H]1CC[C@H](C)[C@@H](c2ccc(C)cc2)N1C(=O)c1ccc(/C=N\OC[C@@H](O)COCc2ccco2)cc1`, with 3.64%.
Same read-out and setting: to `C[N+](C)(CCOc1ccccc1)Cc1cccs1` (tested in a mixture with another compound) belongs -5.19%; to `COc1ccccc1-c1ccnc(-n2ncc(C(=O)NCCc3ccncc3)c2C)n1`, -0.593%.
For the compound `CCCN(CC)[C@@H](CC)C(=O)Nc1c(C)cccc1C`, the activation is -4.31%.
Turning to `O=C1[C@H]2[C@H]3[C@H](O)[C@H](O)C/C(=N/OCc4ccccc4)[C@H]3CC[C@@H]2C(=O)N1Cc1ccccc1`, the activation is -3.44%.

Source of the values: PubChem BioAssay AID602332 (National Center for Advancing Translational Sciences (NCATS), 2012).
